Assay outcomes (PubChem)
Many of the other results were omitted from the sample, so hits are more common in it than they were.
Pf apPOL inh – Pf-apPOL DNA polymerase inhibition; Recombinant Pf-apPOL, molecular beacon fluorescence, 1.5 h; inhibition, % at 10 µM; 210,000 tested, 0.25% active; AID 1794808
mHTT-CaM PPI inh – mHTT-calmodulin interaction abrogation | P42858 | AlphaScreen His-mHTT/GST-CaM binding, luminescence | inhibition, % at 15 µM | 190,000 tested, 3.6% active | AID 1671202;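 also: 0% = both proteins with DMSO and 100% = one protein alone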
* hit, by the source's call; / = no result given. Rule as the data show it: active = inhibition above about 50%; inactive = the rest.

SMILES	Pf apPOL inh	mHTT-CaM PPI inh
COc1ccc(C=C2c3cc([N+](=O)[O-])cc([N+](=O)[O-])c3-c3c2cc([N+](=O)[O-])cc3[N+](=O)[O-])cc1	1	100*
CC1(C)COc2ccc(NC(=O)CN3C(=O)c4ccccc4C3=O)cc2NC1=O	4	17
O=C1Nc2ccc(Cl)cc2/C1=c1\sc2n(c1=O)CN(c1cccc(Br)c1)CN=2	-6	52*
CC(C)CCNC(=O)C1CCCN(S(=O)(=O)N2CCC(C)CC2)C1 (stereo unspecified)	-19	4
O=C1C(Nc2cccc(I)c2)=C(N2CCCCC2)C(=O)c2ccccc21	24	92*
CN1C(=O)C(O)(CC(=O)c2ccc3c(c2)OCCO3)c2ccccc21 (stereo unspecified)	-2	3
CCn1ccc2oc(C)c(C(=O)N3CCN(c4cccc(Cl)c4)CC3)c2c1=O	3	94*
O=C(O)c1cnccc1C(F)(F)F	-5	/
CCOc1ccccc1C1C(C#N)=C(N)Oc2cc(N(C)C)ccc21 (stereo unspecified)	-5	61*
CCNC(=O)n1cc(Cl)cn1	/	-4
O=C1c2ccccc2C(=O)N1C1C(=O)N(c2ccc(Cl)cc2)C1c1ccc(F)cc1 (stereo unspecified)	-14	11
C=CCC(CC=C)(NC(=O)c1ccc(F)cc1)c1ccccc1	2	-4
N#Cc1ccc(Oc2cccc(-c3cnc4ccccc4n3)c2)c([N+](=O)[O-])c1	2	4
CCC(=O)N1CCc2cc(N3CC(C(=O)Nc4ccc(OC)c(F)c4)CC3=O)ccc21 (stereo unspecified)	0	-4
COC(=O)c1cnc2nc(C)ccc2c1Nc1ccc(F)c(Cl)c1	-5	0
Cc1ccc2[nH]c3c(cc(NCCO)c4c(=O)c5ccccc5c(=O)c43)oc2c1	-3	18
CCc1ccc(NC(=O)N2CC3CCCN3c3ccccc32)cc1 (stereo unspecified)	0	91*
O=C(c1cc2ccccc2[nH]1)N1CCCN(c2cc(-c3ccc4c(c3)OCO4)[nH]n2)CC1	-7	56*
CCCN1C(=O)/C(=C2/SC(=N)NC2=O)c2cc(Br)ccc21	-1	5
Cc1cccc(-c2cnc(N3CCC(C(=O)Nc4ccc(F)cc4)CC3)nc2)c1	1	100*
Cc1ccc(/C=C2\SC(N3CC(C)OC(C)C3)=NC2=O)o1 (stereo unspecified)	-1	3
O=C(Cc1ccccc1)NC(c1ccccc1Cl)c1ccc2cccnc2c1O (stereo unspecified)	2	100*
COc1ccc(C2Nc3ccccc3NC3=C2C(=O)CC(c2ccccc2)C3)cc1 (stereo unspecified)	-2	26
Cc1ccnc(N2CCC(C(=O)NCCCN3CCN(C)CC3)CC2)n1	3	-3
CCOc1ccc(C(=O)Nc2ccc(N(CC)CC)cc2)cc1[N+](=O)[O-]	1	10
SMILES	Pf apPOL inh	mHTT-CaM PPI inh
Clc1ccccc1-c1nc(COc2ccc3c(c2)OCO3)no1	0	5
c1ccc(CNc2nc(-c3ccccn3)cs2)cc1	-2	100*
COc1ccc(S(=O)(=O)N2CCN(c3cccc(Cl)c3)CC2)cc1	-16	-8
COc1ccc(NCN2C(=O)S/C(=C\c3ccccc3OC)C2=O)cc1	7	52*
Cc1cc(C)cc(NC(=O)Cn2[nH]c3c(cnc4ccc(F)cc43)c2=O)c1	2	-9
CSc1cccc(NC(=O)N2CCc3c(c(-c4nc(C5CC5)no4)nn3C)C2)c1	-6	52*
NS(=O)(=O)C#Cc1ccccc1	-3	-9
N=c1c(C(=O)NCc2cccnc2)cc2c(=O)n3ccccc3nc2n1Cc1ccco1	-8	4
CN1CCN(c2ccc(C(=O)c3ccc(Cl)cc3)cc2[N+](=O)[O-])CC1	-7	62*
C(=Nc1c2ccccc2nc2ccccc12)c1ccc2c(c1)OCO2	/	-6
Cc1ccccc1NC(=O)Cn1cnc2c(c1=O)CCCC2	0	-10
NS(=O)(=O)c1ccc(NC(=O)CSc2nnc(-c3ccco3)c(-c3ccco3)n2)cc1	-1	40
COc1ccc(C2CC(c3cc(Cl)ccc3O)=NC3(CCN(C(C)=O)CC3)N2)cc1 (stereo unspecified)	-4	100*
COc1cc(OC)cc(-c2nc3n(n2)C(c2ccccc2)C2=C(CCCC2=O)N3)c1 (stereo unspecified)	2	23
O=C(Sc1n[nH]c(=O)[nH]c1=O)c1ccc(Cl)cc1	-4	37
COc1ccccc1N1CCN(Cc2ccc(Br)o2)CC1	85*	0
Cn1ccnc1SCc1cc(=O)c(OC(=O)CC2CCCCC2)co1	-4	14
COc1ccc(CC(=O)N2CCCC(C)(C(=O)NCc3ccccc3C)C2)cc1 (stereo unspecified)	-2	9
COc1ccc(C2CC(=O)C3=C(C2)Nc2ccccc2NC3c2cccc(C(F)(F)F)c2)cc1 (stereo unspecified)	8	17
CC(=O)NC1=C(N2CCN(c3ccccc3)CC2)C(=O)c2ccccc2C1=O	-7	45
COc1ccc(C(Nc2cccc(C)n2)c2ccc3cccnc3c2O)cc1 (stereo unspecified)	3	100*
NNc1nc(Nc2ccccc2)nc(N2CCCCC2)n1	-4	99*
O=C1OC(c2cccc([N+](=O)[O-])c2)=N/C1=C\c1coc2ccccc2c1=O	-12	34
COc1cccc(C(=O)Oc2cc(C)[nH]c(=O)c2[N+](=O)[O-])c1OC	-8	7
C=CCOC(=O)Oc1ccc2c(=O)c(-c3ccccc3OC)coc2c1	8	23
SMILES	Pf apPOL inh	mHTT-CaM PPI inh
COc1ccc(CN(CCC2(c3ccccc3)CCOC(C)(C)C2)C(C)=O)cc1OC (stereo unspecified)	1	68*
Cc1nc(Nc2ccccn2)sc1C(=O)N1CCc2ccccc2C1	1	26
C=CCSc1nnc2c(n1)OC(c1cc3c(cc1[N+](=O)[O-])OCO3)Nc1ccccc1-2 (stereo unspecified)	0	93*
Cc1onc(-c2ccccc2Cl)c1C(=O)Nc1ccc(Cl)c(Cl)c1	-7	80*
Cc1[nH]c2ccccc2c1C(C[N+](=O)[O-])c1cc(Cl)c2c(c1)OCO2 (stereo unspecified)	1	62*
c1cc2c(cc1CNc1ccc3cn[nH]c3c1)OCO2	-6	64*
CCCN1CCCc2cc(CCNC(=O)C(=O)Nc3cccc(SC)c3)ccc21	-2	65*
O=C(CN(c1cccc([N+](=O)[O-])c1)S(=O)(=O)c1ccccc1)NCc1ccccn1	-8	6
Cc1nc2nc(SCC(=O)N3CCC(C)CC3)nn2c(C)c1Cc1ccc(Cl)cc1	-4	52*
CCC(=O)Nc1cccc(-c2noc(C3CCCN(C(=O)c4cccc(OC)c4)C3)n2)c1 (stereo unspecified)	-4	8
O=C(Nc1nc2c(s1)COc1ccccc1-2)c1ccc(N2C(=O)CCC2=O)cc1	-2	-1
COc1cccc(C(CNC(=O)C(=O)NCc2ccc(Cl)cc2)N2CCOCC2)c1 (stereo unspecified)	-6	-4
CCNC(=O)N1CCN(c2nc(C)nc(C(C)C)c2Cc2ccc(F)cc2)CC1	-7	36
O=C(NCc1ccccc1)c1ccc2c(c1)NC(=O)C1CCCN21 (stereo unspecified)	-5	15
CCc1noc(-c2cccnc2N2CCCN(Cc3c(F)cccc3Cl)CC2)n1	4	-6
FC(F)(F)c1cc(N2COc3cc4c(cc3C2)OCO4)ccc1Cl	0	13
CC(C)Cn1c(CC2CCN(C(=O)NCc3cccc(F)c3)C2)nc2cccnc21 (stereo unspecified)	-1	12
COc1cccc(OC)c1C(=O)N1CCCC1c1cccc(F)c1 (stereo unspecified)	-2	8
O=C(Cn1ccc2c(=O)[nH]ccc21)Nc1ccc(Cl)cc1	46	15
COc1cccc(NC(=O)c2cc3c(n2C)CCN(Cc2ccc(F)cc2)C3)c1	-6	26
Cc1nnc(NC(=O)c2ccc(S(=O)(=O)N(CC(C)C)CC(C)C)cc2)o1	-74	51*
COc1ccc(C2C3=C(CCCC3=O)Nc3nc(-c4cccc(Cl)c4)nn32)cc1OC (stereo unspecified)	-6	18
